Laboratory results: PubChem BioAssay
Unmarked numbers belong to inactive results.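 Rule for the calls: active = viability loss from added drug above about 55%, and viability with drug at most 40%, in both replicates (limit read from the data, passing the limit was not always enough); inconclusive = both conditions met in only one replicate; inactive = neither replicate meets both conditions.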

assay: MRP1 drug-resistance reversers in H69AR cells – cell-based, doxorubicin co-treatment, pilot screen (AID 601); conditions: H69AR cells + 2 uM doxorubicin, CellTiter-Glo, 72 h; at 10 µM; stronger effect = higher value

Structure (SMILES)	differential viability (reversal) [%]
O=C(NCCO)c1scc2c1OCCO2	-7.95
CN(c1ccccc1)S(=O)(=O)c1ccc(C(=O)OCC(=O)NCc2ccco2)cc1	-10.4
Clc1ccc(SCCn2ccnc2)cc1	11.8
CC(C)(CO)NC(=O)CCCOc1ccc(Cl)cc1Cl	19
Cc1ccccc1NC(=O)CSc1nc(N)c(C#N)c(-c2cccs2)c1C#N	3.09
CCN(CC)C(=O)CSc1nc2ccc(NC(=O)CSc3nccn3C)cc2s1	6.22
Cc1cc(Oc2ccccc2)nc(-c2ccccc2)n1	7.91
COc1ccc(S(=O)(=O)CCC(=O)O)cc1	10.3
O=C(Nc1ccc(OC(=O)c2ccco2)cc1)c1ccco1	-10.4
CCCc1nnc(SCC(=O)N2CCOCC2)n1Cc1ccco1	15.3
Cc1ccc(S(=O)(=O)N2CCC(C(=O)N3CCC[C@H]3C(=O)NCc3ccccc3)CC2)cc1	-5.42
C=C(C)Cn1c(N2CCN(CC)CC2)nc2c1c(=O)[nH]c(=O)n2C	-1.74
Cc1cc2oc(=O)cc(CN3CCN(Cc4ccc5c(c4)OCO5)CC3)c2cc1C	0.615
Cn1c(=O)c(C(=O)Nc2cccnc2)c(O)c2ccccc21	-9.81
C=Cn1c(C(=O)O)cc(CC)c1-c1ccccc1	2.8
COc1ccccc1N1C(=O)CC(Sc2nc(C)cc(C)n2)C1=O (stereo not given)	-9.3
COc1cccc(NC(=O)NC2(C(F)(F)F)Oc3ccccc3O2)c1	-17.4
CCOC(=O)Nc1ccc2c(c1)N(C(=O)CN(CC)CC)c1ccccc1C=C2	8.63
O=C1C(Cl)=C(N2CCOCC2)C(=O)N1CCc1ccccc1	0.02
CCN(CCCNC(=O)CCNC(=O)Cn1ccc2ccccc2c1=O)c1ccccc1	11.8

Structure (SMILES)	differential viability (reversal) [%]
O=C(Nc1cccc2ccccc12)N1CCOCC1	-8.41
O=C1C(Cl)=C(N2CCCCC2)C(=O)N1c1ccccc1Cl	1.39
CCC1(c2ccc(F)cc2)NC(=O)N(CC(=O)c2ccc[nH]2)C1=O (stereo not given)	9.76
Nn1c(SCC(=O)Nc2ccc(F)cc2)nnc1-c1cccnc1	7.72
CC1=C(C(N)=O)C(c2cccnc2)n2nc(SCc3ccccc3Cl)nc2N1 (stereo not given)	14.7
COc1cc2c(cc1OC)C(c1cccnc1)CC(=O)N2 (stereo not given)	8.69
CC(=O)c1cccc(NC(=O)c2ccc(NS(C)(=O)=O)cc2)c1	-1.39
CCC(C)(C)n1nnnc1C(c1ccc(OC)c(OC)c1)N1CCN(c2ccc(F)cc2)CC1 (stereo not given)	31.3
Cc1cccc(C)c1NC(=O)CS(=O)CC(=O)NC1CCCc2ccccc21 (stereo not given)	-3.62
COc1ccccc1-c1cn[nH]c(=S)n1	3.25
COc1ccc(S(=O)(=O)N2CCOCC2)cc1C(=O)Nc1cc(C)on1	8.07
Cc1cc(C(=O)OCCO)c(C#N)c(N)n1	-5.51
CCOC(=O)c1nnc(-c2ccccc2)o1	9.09
COCC(=O)Nc1sc2c(c1C(=O)OC)C(C(=O)OC)CC2 (stereo not given)	12.5
Cc1oc(-c2ccc(Cl)cc2)nc1CS(=O)CC(=O)NCCCN(C)C1CCCCC1 (stereo not given)	10.8
Cn1c(=O)c(-c2ccccc2)nn2c3ccccc3nc12	-0.73
CCN1CCN(c2ncnc3c2oc2nc(C)c4c(c23)CC(C)(C)OC4)CC1	-1.16
CCn1c(=O)cc(SCC(=O)Nc2cccnc2)c2ccccc21	14.7
COCCCNS(=O)(=O)c1ccc2c(c1)CCN2C(C)=O	-17.4
CCN(CC)S(=O)(=O)c1ccc(Cl)c(C(=O)OC)c1	4.65
